# From PubChem
# EPAC1 agonist: activates human EPAC1 exchange factor; Potency, µM (top dose mostly 154 µM), for inactives: top-dose activation, actives largely listed as activators; O95398; actives 0.073% (n = 360,000); EPAC1 agonist qHTS, biochemical assay; response scale: 100% = response to 6.5 mM cAMP; further: nearly all actives have a fitted effect of over 60% in size
#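 Nucleotide exchange assay: 100 nM EPAC1 with 250 nM Rap1B loaded with BODIPY-GDP and 50 uM GDP, room temperature. Fluorescence (480/540 nm) read every 5 min for 30 min; signal change normalized to 6.5 mM cAMP as full agonist.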
# EPAC1 antagonist: EPAC1 (human) antagonism. O95398. EPAC1 GEF assay, Rap1b-BODIPY-GDP exchange fluorescence. Potency, µM (highest dose often 115 µM), for the others: at the top dose activity change, negative = inhibition, most hits filed as inhibitors. actives 0.14% (n = 360,000). AID 720709;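 further: plate controls were vehicle for no effect and positive control for full effect; nearly all actives have a fitted effect of over 50% in size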
# USP1-UAF1 inh: USP1/UAF1 (human) deubiquitinase inhibition; O94782; recombinant USP1/UAF1, Ub-Rhodamine cleavage fluorescence; actives 0.23% (n = 390,000); Potency, µM (series often up to 57.1 µM), inactives show at the highest dose activity change, negative = inhibition, most hits filed as inhibitors; AID 743255; further: on the % scale 0 is the no-effect control and ±100 the full control effect; nearly all actives have a fitted effect of over 60% in size
# Target sequence (O94782 whole entry, looked up): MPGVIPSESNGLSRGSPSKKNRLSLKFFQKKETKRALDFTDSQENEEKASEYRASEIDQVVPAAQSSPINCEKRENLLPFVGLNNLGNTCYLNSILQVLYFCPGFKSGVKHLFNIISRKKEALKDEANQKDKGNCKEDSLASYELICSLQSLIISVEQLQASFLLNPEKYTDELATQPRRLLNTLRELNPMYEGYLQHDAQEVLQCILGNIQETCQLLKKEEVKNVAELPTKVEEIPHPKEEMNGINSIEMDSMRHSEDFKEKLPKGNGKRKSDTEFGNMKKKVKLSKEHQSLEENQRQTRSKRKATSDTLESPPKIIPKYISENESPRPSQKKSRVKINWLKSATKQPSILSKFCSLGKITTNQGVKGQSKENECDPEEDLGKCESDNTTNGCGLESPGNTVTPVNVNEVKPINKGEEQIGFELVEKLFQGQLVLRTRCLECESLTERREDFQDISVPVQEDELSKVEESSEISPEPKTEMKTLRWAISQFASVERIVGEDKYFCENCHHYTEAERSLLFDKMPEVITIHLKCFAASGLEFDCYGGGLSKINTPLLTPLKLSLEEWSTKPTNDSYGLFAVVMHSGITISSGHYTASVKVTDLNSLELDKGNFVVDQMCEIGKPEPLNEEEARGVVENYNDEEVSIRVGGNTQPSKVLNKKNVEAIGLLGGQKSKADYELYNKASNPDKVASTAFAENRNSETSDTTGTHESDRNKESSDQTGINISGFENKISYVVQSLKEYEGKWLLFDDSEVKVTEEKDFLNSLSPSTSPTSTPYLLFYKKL
#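 High-throughput fluorogenic screen: 1nM USP1/UAF1 complex, Ub-Rho substrate 150nM final, 50mM HEPES pH 7.8 with 0.5mM EDTA, 0.1 mg/ml BSA, 1mM TCEP and 0.01% Tween-20.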
# EPAC2 antagonist: EPAC2 (human) antagonism | Q8WZA2 | EPAC2 GEF exchange of Rap1B-BODIPY-GDP, fluorescence | Potency, µM (titrated, usually from 114 µM), for the others: at the top dose activity, negative = inhibition, usual class: inhibitors | actives 0.18% (n = 360,000) | AID 720708; further: on the % scale 0 is the no-effect control and ±100 the full control effect; nearly all actives have a fitted effect of over 45% in size
# EPAC2 agonist: activates human EPAC2 exchange factor. Q8WZA2. EPAC2 activation, biochemical qHTS; response scale: 100% = 6.5 mM cAMP response. Potency, µM (highest dose often 154 µM), without a hit: top-dose activation, usual class: activators. actives 0.079% (n = 360,000). AID 720711; further: nearly all actives have a fitted effect of over 50% in size
#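 Nucleotide exchange monitored as fluorescence drop when BODIPY-GDP leaves Rap1B. Reaction: 100 nM EPAC2, 250 nM RAP1B-BODIPY-GDP, 50 uM GDP, room temperature, kinetic read over 30 min. Activity expressed relative to 6.5 mM cAMP.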
# Starred values were filed as active, the others as inactive; ? = inconclusive; · = no result given; [ ] = dose if it differs, or a comment. Only some compounds are listed: those with a hit (about 0.44% of all), similar ones and a draw of the others. The call rests on the fitted dose curve; in most records, active means well fitted curve in the direction sought with a large enough effect; inconclusive means small, poorly fitted or top-dose-only effect, or another doubt; inactive means no such curve, though single readings can be large; an effect the other way counts as inactive or inconclusive. Potency means the concentration at half of the fitted maximal effect.
SMILES,EPAC1 agonist,EPAC1 antagonist,USP1-UAF1 inh,EPAC2 antagonist,EPAC2 agonist
O=C(Nc1ccc(S(=O)(=O)Nc2nccs2)cc1)c1cc(-c2ccccn2)nc2ccccc12,17%,71µM*,5%,-12%,2%
Cc1ccc(CNC(=O)N2CCC(CN3CCC(C)CC3)CC2)cc1,·,·,-20%,·,·
O=C(c1ccco1)N1N=C2CCCCCC2C1(O)C(F)(F)F (configuration not stated),9%,6%,-29%,79µM*,3%
Cn1nc(-c2ccccc2)c2nc3ccccc3nc21,9%,10%,?,291%,100µM*
CCOC(=O)c1cccc(NC(=O)CCCn2nc(C)c3c(C)n(-c4ccccc4)nc3c2=O)c1,·,·,20%,·,·
CCOc1ccc(NC(=O)Nc2ccc3nsnc3c2)cc1,8%,-6%,-4%,-6%,4%
O=C1C(=O)N(Cc2ccccc2)C(=O)N1CCN1C(=O)c2ccccc2C1=O,-11%,-5%,-22%,0%,2%
O=C(Nc1cc(S(=O)(=O)N2CCCCC2)ccc1Cl)c1ccccc1NS(=O)(=O)c1ccc(F)cc1,0%,50µM*,-17%,-17%,-10%
CC1=C(C(=O)OC(C)C)C2(O)C(=O)c3ccccc3C2(O)N1 (configuration not stated),4%,-6%,-9%,-5%,2%
Cc1cc(C)c(C(=O)c2cccs2)c(C)c1,3%,6%,-11%,28µM*,6%
CCc1ccc([C@@H]2CC=C(C(=O)O)[C@H](c3ccccc3)N2S(=O)(=O)c2ccc(C)cc2)cc1,-20%,-8%,-13%,-17%,4%
Cc1ccc(Oc2ccc(S(=O)(=O)Nc3ccc(C(=O)O)cc3)cc2)cc1,-19%,10%,-12%,-14%,-1%
Cc1ccc(Cl)cc1NC1=C/C(=N\S(=O)(=O)c2cccs2)c2ccccc2C1=O,3%,-26%,3.2µM*,-3%,5%
Cc1c(C(=O)NCc2ccccc2Cl)sc2nc[nH]c(=O)c12,·,·,6%,·,·
Nc1ccc(N2CCOCC2)c2nonc12,0%,?,18µM*,?,14%
COc1ccc(-c2csc(NC(=O)c3ccccc3F)n2)cc1,17%,-6%,-21%,3%,13%
COc1ccc(-c2c(-c3cc(OC)cc(OC)c3)n(C)c3ccc(Br)cc23)cc1,-1%,6%,-26%,7%,8%
COc1cc(/C=C2\C(=O)N(c3ccc(NC(C)=O)cc3)N=C2c2ccccc2)ccc1O,11%,-12%,-11%,19%,12%
O=C1C(Cl)=C(Nc2ccc3cn[nH]c3c2)C(=O)c2ccccc21,1%,-24%,16µM*,-9%,8%
CCOC(=O)/C(=C/c1ccc(N2CCC(c3ccccc3)=N2)cc1)C(C)=O,?,-7%,4.5µM*,202%,100µM*
CCOC(=O)C1=C(C)N=c2sc(=Cc3cc(Cl)c(OCC(=O)O)c(Cl)c3)c(=O)n2C1c1cccc(OC)c1 (configuration not stated),18%,?,·,25µM*,4%
O=C1Cc2ccccc2C(=O)N1CCc1ccccc1,-9%,?,5.6µM*,3%,6%
O=C1C(=C(c2ccccc2)c2ccccc2)Nc2ccccc21,9%,-8%,-17%,-35%,6.3µM*
O=C1C=C(Nc2ccc(O)cc2)C(=O)c2ccccc21,-11%,-6%,-27%,0%,-1%
O=C1Cc2ccccc2C(=O)N1Cc1ccccc1,3%,-4%,3.2µM*,-5%,-2%
SMILES,EPAC1 agonist,EPAC1 antagonist,USP1-UAF1 inh,EPAC2 antagonist,EPAC2 agonist
O=C(N/N=C/c1c(O)n(-c2ccccc2Cl)c(=O)c2ccccc12)C1COc2ccccc2O1 (configuration not stated),14%,10µM*,-25%,14%,-5%
CC(=O)Nc1cccc2c1C(=O)N(c1cccc(C)c1)C2=O,12%,-23%,-15%,0%,8%
Cc1ccc(-c2nsc(NC(=O)c3oc4cc(C)c(Cl)cc4c3C)n2)cc1,·,·,3%,·,·
Cc1ccc(S(=O)(=O)N2[C@@H](c3ccc(C(C)(C)C)cc3)C(C(=O)O)=CC[C@H]2c2ccc(C(C)C)cc2)cc1,-48%,32µM*,?,40µM*,-23%
O=C1Cc2ccccc2C(=O)N1c1ccccc1,3%,-12%,?,-4%,1%
O=C(O)c1ccc2c(c1)C(=O)N(C(Cc1ccccc1)C(=O)O)C2=O (configuration not stated),0%,3%,-9%,2%,-4%
CC(=O)N1c2ccccc2CC1C(=O)N1CCN(c2cccc(C)c2C)CC1 (configuration not stated),·,·,-20%,·,·
CCOC(=O)C1=C(CN2CCN(c3cc(C)ccc3C)CC2)NC(=O)NC1c1ccc(Cl)cc1 (configuration not stated),·,·,-16%,·,·
COc1ccc(N=Nc2nc3ccc(Br)cc3n2C)cc1,112µM*,163%,-19%,14%,24%
O=c1c(-c2c(O)cc(O)c3c(=O)cc(-c4ccc(O)cc4)oc23)c(-c2ccc(O)cc2)oc2cc(O)cc(O)c12,-16%,56µM*,3%,5%,14%
Oc1cccc(C=Nc2cccc3ccccc23)c1O,-5%,50µM*,?,12%,12%
CCN(CC)S(=O)(=O)c1ccc2c(c1)nc(CN(C)C(=O)Nc1ccc(C)c(F)c1)n2C,·,·,-26%,·,·
CCC(=O)OC1(C)C(=O)C=C2C=C(c3ccc(C#N)cc3)OC=C2C1=O (configuration not stated),-18%,-30%,?,-8%,7%
O=C(COC(=O)c1c2c(nc3ccccc13)/C(=C\c1ccco1)CC2)NC1CCCC1,6%,?,-10%,0%,-1%
COCCN(CCOC)Cc1c(O)ccc2c1O/C(=C\c1ccco1)C2=O,-32%,174%,-18%,64%,-36%
COc1ccc(C(CC(=O)N2CCOCC2)c2c(OC)cc(OC)c3c(-c4ccccc4)cc(=O)oc23)cc1 (configuration not stated),-9%,5%,-17%,50µM*,6%
